DT40 TDP1 no CPT – qHTS for Inhibitors of human tyrosyl-DNA phosphodiesterase 1 (TDP1): qHTS in cells in absence of CPT; DT40 Tdp1-/- hTDP1 cells, no CPT, ATP luminescence, 48 h; Potency, µM (series often up to 46.2 µM), without a hit: at the highest dose activity change, negative = growth inhibition, most hits filed as inhibitors; 420,000 tested, 15% active; AID 686978, 2013; also: potency is read from the fitted curve at half-maximal effect; nearly all actives have a fitted effect of over 55% in size
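Compound effects on proliferation are scored in DT40 Tdp1-/-;hTDP1 cells in the absence of CPT. ATP levels (CellTiter-Glo luminescence) are recorded after a ≥48 hr, 37 °C incubation.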
TDP1 cell CPT – qHTS for Inhibitors of human tyrosyl-DNA phosphodiesterase 1 (TDP1): qHTS in cells in presence of CPT | 420,000 tested, 12% active | chicken DT40 Tdp1-/-;hTDP1 cells + 20 nM CPT, ATP luminescence, 48 h | Potency, µM (doses to about 46.2 µM), without a hit: top-dose activity change, negative = growth inhibition, usual class: inhibitors; also: potency is read from the fitted curve at half-maximal effect; nearly all actives have a fitted effect of over 55% in size
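Chicken DT40 Tdp1-/- cells complemented with human TDP1, 400 cells/well, exposed to compounds plus 20 nM camptothecin for at least 48 h at 37 C; viability read as ATP content by CellTiter-Glo luminescence.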
HT1080 IDH1KD tx – qHTS for induction of synthetic lethality in tumor cells producing 2HG: qHTS for the HT-1080-IDH1KD cell line. HT-1080 IDH1 knockdown viability, ATP luminescence, 48 h. Potency, µM (highest dose often 46.1 µM), for inactives: at the top dose activity, negative = toxicity, most hits filed as cytotoxic. 360,000 tested, 2% active. AID 686971, 2013;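 also: potency is read from the fitted curve at half-maximal effect; 0% = DMSO wells and -100% = cell-free medium wells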
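% activity derives from luminescence (CellTiter-Glo), normalised to DMSO and no-cell wells. HT-1080-IDH1KD cells, 750/well, had 48 h compound exposure at 37 °C.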
IL-1B inflam inh – qHTS for Inhibitors of Inflammasome Signaling: IL-1-beta AlphaLISA Primary Screen; THP-1 LPS/ATP IL-1B secretion, AlphaLISA, 16 h; active compounds read low; activity change, % at 57.5 µM; 360,000 tested, 4.7% active; AID 743279, 2014; in the data active = activity change below about -50%; inconclusive = mostly about -30% to -49%
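THP-1 cells pretreated 1 hr with compounds (up to 57.5 uM final), then stimulated with LPS (250 ng/mL final) plus ATP (1.25 mM final); secreted IL-1B measured by AlphaLISA after 16 hr, decreased signal indicating inhibition.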
ELG1 DNA repair – qHTS screen for small molecules that inhibit ELG1-dependent DNA repair in human embryonic kidney (HEK293T) cells expressing luciferase-tagged ELG1 | HEK293T ELG1-luciferase reporter, luminescence, 16 h; DNA damage induced by 5-fluorouridine | Potency, µM (doses to about 46.1 µM), for inactives: at the top dose activity change, negative = inhibition, hits mostly inhibitors | 330,000 tested, 2.3% active; also: potency is read from the fitted curve at half-maximal effect; nearly all actives have a fitted effect of over 55% in size
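Reporter activity after DNA damage by 5-fluorouridine is monitored. Compound-treated cells incubate 16 hr at 37 °C, then ONE-Glo is added for 30 min before luminescence reading.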
HT1080-NT tox – qHTS for induction of synthetic lethality in tumor cells producing 2HG: qHTS for the HT-1080-NT fibrosarcoma cell line | HT-1080-NT fibrosarcoma viability, CellTiter-Glo ATP luminescence, 48 h | Potency, µM (series often up to 46.1 µM), inactives show top-dose activity, negative = less viability, hits mostly cytotoxic | 360,000 tested, 1.6% active;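 also: NT is the 2HG producing partner of a matched IDH1 knockdown line; potency is read from the fitted curve at half-maximal effect; 0% = DMSO-treated cells and -100% = media-only wells without cells; nearly all actives have a fitted effect of over 55% in size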
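Compounds were tested in concentration-response format on HT-1080-NT cells for 48 hours at 37 degrees C. Cell viability came from CellTiter-Glo luminescence; curves were classified by r2, response magnitude and activity.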
* marks the source's active call; other numbers are inactive results; ? = inconclusive; nt = no result shown; [ ] = dose if it differs, or a comment. A selection: hits, their analogues and other compounds. The true share with any hit is near 19%. Unless noted, calls follow the shape of the dose curve; as a rule, active = well fitted curve in the direction sought with a large enough effect; inconclusive = small, poorly fitted or top-dose-only effect, or another doubt; inactive = no such curve, though single readings can be large; an effect the other way counts as inactive or inconclusive. Unless noted, % is scaled to controls: 0 for no effect and ±100 for the full control effect.

SMILES	DT40 TDP1 no CPT	TDP1 cell CPT	HT1080 IDH1KD tx	IL-1B inflam inh	ELG1 DNA repair	HT1080-NT tox
O=C(CCCN1C(=O)/C(=C\c2ccccc2)SC1=S)Nc1ccc(O)cc1C(=O)O	-5%	-14%	4%	4	?	7%
Cc1ccc(C)c(C(C)NC(=S)NCc2ccc(F)cc2)c1 (stereo not given)	?	23µM*	?	40	?	?
CC1Cc2ccccc2N1S(=O)(=O)c1cccc(C(=O)NNC(=O)c2ccccc2F)c1 (stereo not given)	?	-18%	-1%	20	18%	-17%
COc1ccc2c(C)cc(C)nc2n1	-1%	0%	10%	11	-7%	8%
CCOc1ccc(NC(=S)NC(=O)/C=C/c2ccco2)cc1	18µM*	?	-11%	-20	?	-26%
CCOc1ccc(N2C(=O)CC(Sc3nc4ccc(OCC)cc4s3)C2=O)cc1 (stereo not given)	4.6µM*	4.1µM*	18%	14	nt	17%
CCC(C)NC(=O)c1ccc2nc(CCc3ccccc3)oc2c1 (stereo not given)	23µM*	?	nt	nt	nt	nt
CC1=C(C(=O)N(C(C)C)C(C)C)CC(CC(=O)NCc2cccs2)C(=O)N1CCCN1CCCC1=O (stereo not given)	2%	5%	17%	-5	nt	18%
CCOC(=O)C(CC)(CC)C(=O)/C=C/c1cccc(Br)c1	18µM*	12µM*	?	-98*	nt	?
CCOC(=O)[C@]12CCCC=C1N(Cc1ccc(Cl)cc1Cl)C(=O)[C@H](CC(=O)NCc1cccc(C(F)(F)F)c1)C2	18µM*	15µM*	?	-55*	nt	33µM*
O=C(COC(=O)c1cccc(S(=O)(=O)NCc2ccccc2)c1)c1ccccc1	-27%	-4%	1%	11	-6%	5%
Cc1nn2c(c1-c1ccc(Cl)cc1)N=C(c1ccco1)CC2c1ccccc1 (stereo not given)	?	15µM*	?	?	?	?
CCOc1ccccc1C(=O)Nc1cc2c(cc1N1CCCCC1)n(C)c(=O)n2C	18µM*	15µM*	nt	nt	nt	nt
CC1(C)CC(=O)C(CC(=O)c2ccccc2)=C(NN=C(N)N)C1	-27%	1%	5%	0	nt	-3%
O=C(C[C@@H]1C/C=C\C[C@H](NC(=O)OCC2c3ccccc3-c3ccccc32)C(=O)O[C@H](c2ccccc2)CNC1=O)NCCO	2.1µM*	2.6µM*	-3%	27	1%	0%
COc1ccc(NC(=O)Nc2cccs2)cn1	18µM*	13µM*	6%	-6	?	12%
CCc1nn(C(C)C(=O)N2CCN(c3cccc(C(F)(F)F)c3)CC2)c(=O)c2cc3occc3n12 (stereo not given)	23µM*	?	nt	nt	nt	nt
COc1cccc(NC(=O)Cn2nc(C)c3c(C)n(-c4ccccc4)nc3c2=O)c1	-13%	-6%	nt	nt	nt	nt
COc1ccccc1NC(=O)C1=C(C)Nc2nc(SCc3ccccc3)nn2C1c1ccccn1 (stereo not given)	?	8.2µM*	nt	nt	nt	nt
O=C(Nc1ccc(Br)cc1F)c1nc[nH]c1C(=O)N1CCc2ccccc2C1	?	?	3%	14	nt	-2%
O=C(O)CCCNc1cc(N2CCN(C3CCCCC3)CC2)c2noc3c2c1C(=O)c1ccccc1-3	1%	-12%	nt	nt	nt	nt
CCc1ccc2oc(C(=O)Nc3cccnc3)c(C)c2c1	23µM*	16µM*	-15%	-4	?	-13%
O=C(O)c1cc(N2CCCC2)ccn1	2%	-16%	13%	0	nt	8%
Cc1ccc2c(CSc3nc4ccccc4c(=O)n3CCCO)cc(=O)oc2c1C	23µM*	?	?	-4	?	?
O=C(CCCN1C(=O)S/C(=C\c2ccccc2)C1=O)NNC(=O)c1ccccc1O	9.2µM*	12µM*	-2%	29	?	?
SMILES	DT40 TDP1 no CPT	TDP1 cell CPT	HT1080 IDH1KD tx	IL-1B inflam inh	ELG1 DNA repair	HT1080-NT tox
Cc1ccc2oc(-c3cccc(NC(=O)/C=C/c4cccc([N+](=O)[O-])c4)c3C)nc2c1	?	?	-26%	22	?	-21%
CCOC(=O)C1=C(Nc2ccccc2)CC(C)(O)C(C(=O)OCC)C1c1ccccc1 (stereo not given)	1%	0%	12%	-17	-20%	7%
CCC1CN(C(=O)N2CCC(C(=O)NCCOC)CC2)c2ccccc2O1 (stereo not given)	-12%	-14%	nt	nt	nt	nt
Cc1ccn2c(CC(C)(C)C)c(-c3ccc(F)cc3)nc2c1	21µM*	21µM*	6%	11	nt	10%
O=C(Nc1cccc(S(=O)(=O)N2CCOCC2)c1)c1cccc(S(=O)(=O)N2CCCC2)c1	-30%	-13%	-1%	33	-18%	5%
COc1ccc(OC)c(C(=O)N/N=C/c2ccccn2)c1	6%	6%	2%	11	3%	16%
Nc1cc2nc3ccccc3oc-2cc1=O	1.8µM*	2.1µM*	?	4	?	?
O=C(N/N=C/c1ccc(O)cc1)c1[nH]c2ccc(Br)cc2c1-c1ccccc1	2.9µM*	3.7µM*	4.1µM*	122	-3%	4.6µM*
O=C(CCCCCn1c(=O)[nH]c2ccsc2c1=O)NCc1ccccc1	-30%	3%	nt	nt	nt	nt
O=C(CSc1nnc(-c2ccccc2)n1Cc1ccco1)Nc1ccc2c(c1)OCCO2	?	-23%	1%	?	?	0%
Cc1cc(Br)cc(C)c1OCC(=O)Nc1ccc(S(=O)(=O)Nc2ncccn2)cc1	-4%	?	nt	nt	nt	nt

High-throughput results as filed in PubChem BioAssay.
